Reference: PubChem BioAssay AID1845226 (National Center for Advancing Translational Sciences (NCATS), 2023)
Results filed as inconclusive are left out. Where a call stands in place of a potency, no number is given. Active and inactive are the calls of the source. Calls come from the whole dose curve; as a rule, active = well fitted inhibition curve with a large enough effect; inconclusive = small, poorly fitted or top-dose-only effect; inactive = no such curve, though single readings can be large or run the other way.

Test: Confirmatory fluorescence-based thiol-reactive (MSTI) qHTS assay for identification of artifact compounds
Settings: MSTI thiol-reactivity probe, 1 h; series mostly up to 39.2 µM
Outline: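 Thiol reactivity read as MSTI fluorescence (Ex/Em 525/598 nm) after 1 h at room temperature in PBS pH 7.4 with 2% DMSO, MSTI 4 uM. Data normalised to Acetyl-MSTI and MSTI control wells, 4-parameter Hill fit.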
Potency is the fitted concentration of half-maximal effect.

Compound	Potency
Cc1c(O)cc(O)c2c(=O)c(-c3ccc(O)cc3)coc12	inactive
COc1ccc(Nc2nc(Nc3ccc(OC)cc3OC)nc(N3CCOCC3)n2)c(OC)c1	6.12 µM (active)
CCOc1ccc(NC(=O)c2cnc(Nc3ccccc3OC)c3ccccc23)cc1	inactive
CCCCCn1c(=O)[nH]c2cc(C(=O)Nc3ccc(F)cc3)ccc2c1=O	inactive
Cc1ccc(NC(=O)CCn2cccn2)cc1Cl	inactive
COc1ccc(-c2oc3cc(O[C@@H]4OC(CO)C(O)C(O)C4O)c(OC)c(O)c3c(=O)c2OC)cc1O (some centres not stated)	inactive
Cc1ccc(NC(=O)Cn2c(=O)oc3cc(S(=O)(=O)N4CCCCC4)ccc32)c(Cl)c1	inactive
COc1ccc(CCn2c3c(c(=O)[nH]c2=S)CN(C(C)C)CN3)cc1OC	inactive
COC(=O)c1c(OCc2ccccn2)cc(=O)n2c1CCN(C(=O)c1n[nH]c3c1CCCC3)CC2	inactive
COc1ccc([C@H]2C[C@H](O)[C@@H](n3cc(C4CC4)nn3)CN2C(=O)c2cccs2)cc1	inactive
COc1ccc(C2=NN(CCC(=O)NCCc3ccccc3)C(=O)CC2)cc1	inactive
Cc1ccc(C)c(N2CCN(Cc3csc(C)c3)CC2)c1	inactive
CN(Cc1ccccc1)c1ncnc2c1nc1n2CCCC1	inactive
CCc1ccc2c(O)c3c(cc2c1C(=O)OC)C(=O)c1c(O)ccc(O)c1C3=O	0.386 µM (active)
CCOc1ccc(C(=O)N2CCC(c3nc(-c4ccc(S(=O)(=O)N5CCCC5)cc4)no3)CC2)cc1	inactive
Cc1ccc(CN(Cc2ccco2)C(=O)COc2ccc(Cl)cc2Cl)cc1	inactive
CCSc1ncc(Cl)c(C(=O)Nc2c(C(=O)Nc3cccc(C)c3)oc3ccccc23)n1	inactive
